Usually AC50 stands for the midpoint of the concentration-response curve, whichever way the signal moves.

Screen size: about 16,000 compounds; about 4,000 (25%) were called active. Roughly 26% stayed inconclusive and do not appear here. The call rests on the fitted dose curve; in most records, active means well fitted curve in the direction sought with a large enough effect; inconclusive means small, poorly fitted or top-dose-only effect, or effect the other way; inactive means no such curve, though single readings can be large or run the other way. Only a sample is shown.
On the % scale 0 is the no-effect control and ±100 the full control effect.

In the assay the target is Cytochrome P450 2C9 (Homo sapiens) (UniProt P11712). The experiment in a line: Cytochrome panel assay with activity outcomes. Conditions: recombinant CYP, pro-luciferin dealkylation, luminescence, p450-cyp2c9; series mostly up to 57.1 µM.
Sequence of Cytochrome P450 2C9 (Homo sapiens) (P11712 whole entry, looked up): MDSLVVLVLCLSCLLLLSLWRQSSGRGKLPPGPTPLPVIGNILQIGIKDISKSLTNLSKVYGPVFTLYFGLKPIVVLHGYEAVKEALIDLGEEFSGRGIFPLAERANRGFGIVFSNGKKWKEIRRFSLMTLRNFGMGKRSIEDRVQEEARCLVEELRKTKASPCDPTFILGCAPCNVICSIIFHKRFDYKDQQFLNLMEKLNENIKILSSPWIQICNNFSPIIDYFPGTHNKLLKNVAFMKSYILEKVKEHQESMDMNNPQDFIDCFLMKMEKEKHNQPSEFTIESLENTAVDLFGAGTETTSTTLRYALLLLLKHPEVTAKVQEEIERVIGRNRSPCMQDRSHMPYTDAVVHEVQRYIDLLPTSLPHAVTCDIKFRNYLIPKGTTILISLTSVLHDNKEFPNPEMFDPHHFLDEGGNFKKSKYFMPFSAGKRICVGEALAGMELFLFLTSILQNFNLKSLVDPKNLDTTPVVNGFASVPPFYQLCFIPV
Regarding `Cc1cc(-c2n[nH]c(=S)o2)c(C)n1-c1ccccc1`, the AC50 is 12.6 µM (active).

Take `O=C(c1ccncc1)N1CCC2(CC1)CN(Cc1cc(C(F)(F)F)cc(C(F)(F)F)c1)C2`: the AC50 entry is “inactive”.

As to `O=C1c2c(O)cc(O)cc2O[C@@H](c2ccc(O)c(O)c2)[C@H]1O`, the AC50 entry is “inactive”.

Take `CC1CC(=O)c2cnc(N)nc2C1` (configuration not stated): the AC50 entry is “inactive”.

As for `CCNc1ncc2nc(-c3cccc(C#N)c3)c(=O)n(CCC#N)c2n1`, the AC50 entry is “inactive”.

For the compound `CC(O)(P(=O)(O)O)P(=O)(O)O`, the AC50 entry is “inactive”.

Turning to `CN(C)Cc1ccccc1-c1nc(NCc2cccs2)c2ccccc2n1`, the activity, negative = inhibition was 5.46% [at 2.29 µM] (inactive).

Turning to `Cc1sc(NC(=O)c2ccco2)c(C(c2ccncc2)N2CCOCC2)c1C` (configuration not stated), the AC50 is 2.24 µM (active).

Turning to `CCCNC(=O)OC[C@H]1O[C@@H](CCO/N=C2/[C@H]3O[C@@H]3[C@@H](O)[C@H]3[C@H]2CCn2c(=O)n(-c4ccccc4)c(=O)n23)C=C[C@@H]1Oc1ccc(OC)cc1`, the activity, negative = inhibition is -24.3% [at 11.4 µM] (inactive).

Turning to `Cc1ccc(OCCCC(=O)Nc2ccccc2C(F)(F)F)cc1`, the AC50 was 7.94 µM (active).

Turning to `CO[C@]1(NC(=O)C2SC(=C(C(N)=O)C(=O)O)S2)C(=O)N2C(C(=O)O)=C(CSc3nnnn3C)CS[C@H]21` (some centres not stated), the AC50 entry is “inactive”.

In the case of `C[C@@H]1c2cccc(O)c2C(O)=C2C(=O)[C@@]3(O)C(O)=C(C(N)=O)C(=O)[C@@H](N(C)C)[C@@H]3[C@@H](O)[C@@H]21`, the AC50 result was “inactive”.

Regarding `CC(=O)Nc1ccc(S(=O)(=O)NC(CC(=O)NCCCN2CCOCC2)C(C)C)cc1` (configuration not stated), the AC50 result was “inactive”.

With `COCCNc1ncnc2ccc(-c3ccccc3OC)cc12`, the activity, negative = inhibition is 16.9% [at 2.29 µM] (inactive).

Consider `O=C(N/N=C/c1ccco1)c1ccc(Br)o1`, for which the AC50 result is “inactive”.

With `COc1cccc(Cn2c(=O)c(-c3cc(F)cc(F)c3)nc3cnc(N(C)C)nc32)c1`, the AC50 result was “inactive”.

Turning to `COc1ccc(C(=O)/C=C(/C)N(C)C)cc1`, the AC50 result was “inactive”.

For the compound `NC(=Nc1ccccc1)NC(=O)c1nc(Cl)c(N)nc1N`, the AC50 result was “inactive”.

`COc1cc(OC)c2c(c1)C(=O)c1cc(OC)cc(OC)c1C2=O`: the AC50 result is “inactive”.

Take `CCCCCCc1c(C[C@H](N)C(=O)O)o[nH]c1=O`: the AC50 entry was “inactive”.

Regarding `COc1cc(/C=N\Nc2nc3ccccc3[nH]2)cc(OC)c1OC`, the AC50 was 15.8 µM (active).

On to `COc1ccc2[nH]cc(CCNc3ncncc3-c3ccc(C(=O)N(C)C)cc3)c2c1`, for which the AC50 is 0.398 µM (active).

In the case of `Cc1cc(C)c(C#N)c(OCC(=O)c2ccc(Br)cc2)n1`, the half-maximal activity concentration (AC50) is 10 µM (active).

`CCCNc1c(F)c(F)c2c(C)c3ccccc3nc2c1F`: the AC50 is 15.8 µM (active).

`CCCOc1ccc(C(=O)OCCN(CC)CC)cc1N`: the AC50 entry was “inactive”.

Consider `Cc1ccc(C(N)=Nc2ccccc2)cc1`, for which the activity, negative = inhibition was 3.59% [at 11.4 µM] (inactive).

For `N#Cc1ccccc1-c1ccc2ncnc(NC3CC3)c2c1`, the activity, negative = inhibition was -9.89% [at 2.29 µM] (inactive).

In the case of `OC[C@@H]1O[C@H](O)[C@@H](Cl)[C@H](O)[C@@H]1O`, the AC50 entry was “inactive”.

In the case of `Cc1ccc(C)c(N(CC(=O)NC2CCCC2)C(=O)c2cc3cc4cccc(C)c4nc3s2)c1`, the AC50 is 0.447 µM (active).

Take `Cc1cccc(N(CC(=O)N2CCOCC2)S(C)(=O)=O)c1`: the AC50 result is “inactive”.

Turning to `CC[C@](N)(CCC(=O)O)C(=O)O`, the AC50 entry is “inactive”.

Consider `Cc1ccc(S(=O)(=O)CC#CCOC(=O)c2ccc([N+](=O)[O-])cc2)cc1`, for which the AC50 is 5.62 µM (active).

Consider `Cc1cccc(-n2ncc3c(Nc4c(C)n(C)n(-c5ccccc5)c4=O)ncnc32)c1`, for which the AC50 entry was “inactive”.

With `O=C(O)c1cc(C(=O)O)nc(C(=O)O)c1`, the activity, negative = inhibition is 13.5% [at 11.4 µM] (inactive).

Take `CCOC(=O)c1cc2sc(C)cc2n1CCCN1C(=O)c2ccccc2C1=O`: the AC50 is 3.55 µM (active).

Turning to `C/C(=N/S(=O)(=O)c1ccc(Cl)c(Cl)c1)OCC(C)(C)C`, the activity, negative = inhibition was 6.28% [at 11.4 µM] (inactive).

In the case of `CCCc1cc(=O)[nH]c(=S)[nH]1`, the AC50 result was “inactive”.

Turning to `CCOC(=O)c1ccc(NC(=O)Nc2ccc3c4c(cccc24)C(=O)N3CC)cc1`, the AC50 is 20 µM (active).

As for `Cc1noc(C)c1C(=O)N1CCC2(CC1)CN(c1ccccc1)C2`, the AC50 entry is “inactive”.

Turning to `CCC(=O)NNC(=O)CCC(=O)Nc1ccccc1`, the AC50 result is “inactive”.

As for `COC(=O)[C@@]1(Cc2ccc(F)cc2)[C@H]2c3cc(C(=O)N(C)C)n(CCCNc4ccc(C(F)(F)F)cc4Cl)c3C[C@H]2CN1C(=O)c1ccccc1`, the AC50 was 20 µM (active).

Take `CCCC(=O)Nc1ccc(C(=O)NNC(=S)NC(=O)c2cccs2)cc1`: the AC50 was 20 µM (active).

`CC(Oc1ccc(O)cc1)(P(=O)(O)O)P(=O)(O)O`: the AC50 entry was “inactive”.

Take `CCN(CC)C(=O)COc1ccc(S(=O)(=O)N2CCOCC2)cc1`: the AC50 entry was “inactive”.

On to `O=c1[nH]c2[nH]c(=S)[nH]c(=S)c2[nH]1`, for which the AC50 is 1.26 µM (active).

As to `O=C(c1ccc(S(=O)(=O)N2CCCCCC2)cc1)N1CCC(CN2C(=O)c3cccc4cccc(c34)C2=O)CC1`, the AC50 result is “inactive”.

For `Cc1ccc(-c2ccc(=O)n(CC(=O)NCc3ccco3)n2)cc1`, the AC50 was 7.94 µM (active).

As for `C#CCCCCCCCCCCCCCCCC(=O)O`, the AC50 was 12.6 µM (active).

Take `CO/N=C(\C(=O)N[C@@H]1C(=O)N2C(C(=O)O)=C(COC(N)=O)CS[C@@H]12)c1ccco1`: the activity, negative = inhibition is -0.22% [at 25.6 µM] (inactive).

Turning to `Clc1ccc2oc(-c3cccnc3)nc2c1`, the AC50 entry is “inactive”.

For `Cc1ccc(S(=O)(=O)N2CCOCC2)cc1NC(=O)COC(=O)CCC(=O)c1cccs1`, the AC50 is 14.1 µM (active).

With `COc1ccc2c(c1)OC1=C(C(=O)CCC1)C2C1=C(O)CCCC1=O` (configuration not stated), the AC50 is 22.4 µM (active).

Take `O=C1CCCN1c1ccc(S(=O)(=O)Oc2cccc(Cl)c2)cc1[N+](=O)[O-]`: the AC50 is 11.2 µM (active).

As for `CNc1ncnc2ccc(-c3ccccc3CN(C)C)cc12`, the activity, negative = inhibition was -7.28% [at 2.29 µM] (inactive).

On to `Cc1cc(=O)[nH]c(-n2[nH]c(C)cc2=O)n1`, for which the AC50 entry is “inactive”.

As for `CN1CCCC2(CCN(S(=O)(=O)c3ccccc3)CC2)C1`, the AC50 entry is “inactive”.

With `CCC(CC)C(=O)c1c[nH]c(C(=O)NCCCN2CCOCC2)c1`, the AC50 result was “inactive”.

As to `Cc1cc(OCCNCCO)cc(C)c1Cl`, the AC50 result was “inactive”.

As to `COc1cc2c(cc1OC)-c1cc3ccc(OC)c(OC)c3c[n+]1CC2`, the AC50 result was “inactive”.

On to `Cn1ncc(C#N)c1/N=C/N1CCCCCC1`, for which the AC50 entry is “inactive”.

For `O=C(NCC1CCCO1)C1CCC(=O)N1CCc1ccccc1` (configuration not stated), the AC50 result is “inactive”.

On to `COc1ccccc1CNC(=O)c1cc2c(C)nn(Cc3ccc(F)cc3)c2s1`, for which the AC50 is 2.24 µM (active).

On to `O=C(N/N=C/C=C/c1ccccc1)c1cc2c(ccc3ccccc32)o1`, for which the AC50 entry was “inactive”.

For the compound `CCOc1c(OC(C)=O)ccc(/C=C2\N=C(SCC)SC2=O)c1[N+](=O)[O-]`, the AC50 was 5.62 µM (active).

Turning to `Cc1nc(SCC(=O)Nc2c(C)n(C)n(-c3ccccc3)c2=O)nc(C)c1C`, the AC50 result is “inactive”.

For the compound `CN(C)C(=O)c1ccc(-c2nccc(N(C)Cc3ccco3)n2)cc1`, the activity, negative = inhibition is 0.769% [at 2.29 µM] (inactive).

As for `CC(C)COc1ccc(C(=O)Nc2scc(-c3ccc(Cl)cc3Cl)c2C(N)=O)cc1`, the AC50 was 1.78 µM (active).

For `C[C@H](N)C1CCC(C(=O)Nc2ccncc2)CC1` (some centres not stated), the AC50 entry is “inactive”.

`CC(C)(C)CC(C)(C)c1ccc(OCOCCOCCO)c(Cc2cc(C(C)(C)CC(C)(C)C)cc(Cc3cc(C(C)(C)CC(C)(C)C)ccc3OCOCCOCCO)c2OCOCCOCCO)c1`: the activity, negative = inhibition was 2.53% [at 25.6 µM] (inactive).

Take `CCC(Sc1nc(=O)cc(N)n1CCc1ccccc1)C(=O)Nc1ccccc1C#N` (configuration not stated): the AC50 is 2.51 µM (active).

As to `COC(=O)c1ccc(NC(=S)N2CCN(Cc3cccc(C)c3)CC2)cc1`, the AC50 was 25.1 µM (active).

As to `Clc1ccc(-c2noc(CN3CCCCC3)n2)cc1`, the activity, negative = inhibition is -0.0394% [at 11.4 µM] (inactive).

In the case of `COC(=O)[C@](C)(N)Cc1ccc(O)cc1`, the AC50 result was “inactive”.

Take `CC(=O)N1CCC[C@@]2(CCN(c3ncccn3)C2)C1`: the AC50 result was “inactive”.

Take `O=C(CSCc1ccccc1)Nc1cccc(C(=O)Nc2ccccc2C(=O)O)c1`: the concentration at half-maximal activity (AC50) is 0.447 µM (active).

Turning to `O[C@@H](COc1cccc2ccccc12)CN1CCOCC1`, the activity, negative = inhibition is 5.45% [at 11.4 µM] (inactive).

Turning to `CCNc1ncc2nc(-c3cc(F)cc(F)c3)c(=O)n(CCOC)c2n1`, the AC50 result is “inactive”.

`COCCn1c(=O)c(-c2ccccc2)nc2cnc(Nc3cccc(OC)c3)nc21`: the AC50 result is “inactive”.

Consider `Cc1nc(Cl)c(C#N)cc1-c1ccccc1`, for which the concentration at half-maximal activity (AC50) was 10 µM (active).

For the compound `Nc1ncnc(N(c2ccccc2)C2CCCCC2)c1[N+](=O)[O-]`, the AC50 entry was “inactive”.

Turning to `Cn1c(=O)[nH]c2ncn(C)c2c1=O`, the AC50 entry is “inactive”.

For the compound `COc1ccc(/C=C/C(=O)Nc2ccccc2C(=O)N2CCCC2)cc1`, the AC50 is 15.8 µM (active).

In the case of `C/C(=N\N=C(c1ccccc1)c1ccccc1)c1cccs1`, the AC50 was 0.708 µM (active).

For `Cn1cccc1C(=O)N1CCC2(CC1)CN(c1ccncc1)C2`, the AC50 is 5.01 µM (active).

With `Cc1cnc(CNc2ncncc2-c2ccc3c(c2)OCO3)cn1`, the activity, negative = inhibition is 15.7% [at 2.29 µM] (inactive).

Consider `CCC(C)NC(=O)C1CCCN(C(=O)NC2CCCCC2)C1` (configuration not stated), for which the AC50 is 20 µM (active).

For `CS(=O)(=O)Nc1cccc(-c2cncnc2NCc2cccnc2)c1`, the activity, negative = inhibition was -3.43% [at 2.29 µM] (inactive).

On to `O=C(Oc1ccccc1)N1CCC2(CC1)CN(c1ccccc1)C2`, for which the AC50 entry was “inactive”.

For `NCc1ccccc1CC(=O)N[C@@H]1C(=O)N2C(C(=O)O)=C(CSc3nnnn3CC(=O)O)CS[C@@H]12`, the AC50 entry was “inactive”.

For `CC1(C)OC(=O)N(Cc2ccco2)C1(C)O` (configuration not stated), the AC50 entry was “inactive”.

Consider `O=C(Nc1c(C(=O)N2CCOCC2)cnn1-c1ccccc1)c1ccco1`, for which the AC50 entry was “inactive”.

For `COc1ccc(-n2c(=O)c(-c3cccs3)nc3cnc(Nc4cccc(OC)c4)nc32)cc1`, the AC50 entry was “inactive”.

As for `COc1ccc(/C=C/C(=O)NCc2cn(C)nc2C)cc1COc1ccc(Br)cc1`, the AC50 is 12.6 µM (active).

With `N#CC1=C(SCC(N)=O)NC2=C(C(=O)c3ccccc32)C1c1ccc(Cl)cc1` (configuration not stated), the AC50 is 6.31 µM (active).

With `CC(=O)OC[C@@H]1O[C@@H](O/N=C2/C[C@@H](O)[C@@H](O)[C@@H]3[C@@H]4C(=O)N(C[C@@H]5CCCO5)C(=O)[C@H]4CC[C@H]23)[C@H](OC(C)=O)[C@H](OC(C)=O)[C@@H]1OC(C)=O`, the activity, negative = inhibition is 5.35% [at 11.4 µM] (inactive).

`Cc1ccc(C)c(S(=O)(=O)NC(CC(C)C)C(=O)O)c1` (configuration not stated): the AC50 result is “inactive”.

Take `CC(=O)Nc1ccc(Nc2ncnc3c2cnn3-c2ccccc2)cc1`: the AC50 was 0.891 µM (active).

The record behind these values is PubChem BioAssay AID1851 (National Center for Advancing Translational Sciences (NCATS), 2009).
